# Data as given in the emibetuzumab library of Makowski et al. (2022).
# This is one part of the list. The true hit rate is not given.
# B1: VH:VL chains; a variant is named by its letters at X, in order (parent)
# chain 1: QVQLVQSGAEVKKPGASVKVSCKASGYTFTDYXMHWVRQAPGQGLEWMGXVNPNXXXTTYNQKFEGRVTMTTDTSTSTAYMELRSLRSDDTAVYYCARXNXLDXWGQGTTVTVSS
# chain 2: DIQMTQSPSSLSASVGDRVTITCSVSSSVSSIYLHWYQQKPGKAPKLLIYSTSNLASGVPSRFSGSGSGTDFTLTISSLQPEDFATYYCQVYSGYPLTFGGGTKVEIK
# Variants of: B1
# Assay: yeast display scFab, FACS + sequencing
# Details: with MET
# Summary of the method: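 Two magnetic rounds on Protein A beads coated with HGFR-Fc, followed by FACS, were used to enrich a yeast surface scFab library mutated in the heavy-chain CDRs. FACS gated the top 50% antigen-positive cells after 3 h labelling at room temperature with 1 nM HGFR-Fc and anti-Myc in PBSB plus 1% milk. Binding to the antigen was scored positive when a sequence occurred in both antigen-positive samples from deep sequencing and negative when it occurred only in the input.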
row,Variant,antigen binding call
1,DAGTGAGD,no binding
2,SETTDDAV,no binding
3,SEARSSLV,no binding
4,DRREDSSA,no binding
5,FRRGGASA,binds
6,YAEESSSA,no binding
7,FARGGYVA,no binding
8,YRRGDSSA,binds
9,DRRGDSSA,no binding
10,YRRGSSSA,binds
11,YRRKGSSA,binds
12,VAAKSAAA chain 1 R38K,no binding
13,ATGGDDWF,no binding
14,VEGGGDWS,no binding
15,SEARNAGD,no binding
16,VKGRADWA,no binding
17,VTGGSDVY,no binding
18,FAGGGDGA,no binding
19,FEETDASA,no binding

row,Variant,antigen binding call
1,YRRGGASA,binds
2,FRGKDASA,binds
3,FAEGDDSA,no binding
4,YRRGGSSA,binds
5,FATEGASA,binds
6,DARGGSSA,no binding
7,FRGRDFSA,no binding
8,STGGDDVY,no binding
9,VAGTGDWD,no binding
10,DTGKDAGD,no binding
11,SETGGDVA,no binding
12,SEARSAVS,no binding
13,SEEASSSA,no binding
14,YRRRDSSA,binds
15,DRGRDSSA,no binding
16,YTGTSSSA,no binding
17,YRRGGSVA,binds
18,VTGGDDVY,no binding
19,YTGGDDVV,no binding

row,Variant,antigen binding call
1,FRGGGSSA,binds
2,YEGGGSSA,no binding
3,FKGEGSSA,no binding
4,FRGRGSSA,binds
5,DTGRADWA,no binding
6,DTREGDVD,no binding
7,YKRGDDSS,no binding
8,DGRGDALS,no binding
9,YKRGDASS,binds
10,YKRGDSSS,binds
11,VGTKGDAA,no binding
12,DEGGGSSA,no binding
13,FRGRDDWA,no binding
14,FRGGGSWA,binds
15,FRTGGAVA,binds
16,FRGGGSAA,binds
17,DATGGAVA,no binding
18,FRGTGSWA,no binding
19,FRGGGAVA,binds
